PubChem BioAssay (NCATS)
Inconclusive results are not listed. Activity calls are given as the source filed them. Calls follow the shape of the dose curve; as a rule, active = well fitted curve in the direction sought with a large enough effect; inconclusive = small, poorly fitted or top-dose-only effect, or another doubt; inactive = no such curve, though single readings can be large; an effect the other way counts as inactive or inconclusive.

Tests used:
[1] = qHTS for Inhibitors of Plasmodium falciparum (DD2) proliferation (AID 504314); conditions: P. falciparum Dd2 in erythrocytes, SYBR Green growth, 72 h; series mostly up to 1.12 µM
In short: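 Parasite proliferation measured as SYBR Green signal from Plasmodium DNA, mature erythrocytes lacking DNA. 72 h incubation, 37C; activity scaled between vehicle and 0.29 uM artemisinin, with correction from vehicle-only plates.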

[2] = qHTS for Inhibitors of Plasmodium falciparum (GB4) proliferation (AID 504315); also: nearly all actives have a fitted effect of over 50% in size; conditions: P. falciparum GB4 in erythrocytes, SYBR Green DNA, 72 h; series mostly up to 6.7 µM
In short: (§1)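 Parasite growth measured as SYBR Green DNA fluorescence (ex 485, em 535 nm) after overnight lysis following 72 h culture at 37 °C, 0.3% parasitemia, 2.5% hematocrit. Values normalized against DMSO and 0.29 uM artemisinin controls, with plate-stack correction.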

[3] = qHTS for Inhibitors of Plasmodium falciparum (7G8) proliferation (AID 504316); also: nearly all actives have a fitted effect of over 65% in size; conditions: P. falciparum 7G8 in erythrocytes, SYBR Green DNA, 72 h; series mostly up to 6.7 µM
In short: as §1

[4] = qHTS for Inhibitors of Plasmodium falciparum (HB3) proliferation (AID 504318); also: nearly all actives have a fitted effect of over 60% in size; conditions: P. falciparum HB3 in erythrocytes, SYBR Green DNA, 72 h; series mostly up to 7.21 µM
In short: as §1

[5] = qHTS for Inhibitors of Plasmodium falciparum (CP250) proliferation (AID 504320); conditions: P. falciparum CP250 in erythrocytes, SYBR Green DNA, 72 h; series mostly up to 6.7 µM
In short: as §1

Measured: Potency
Potency is read from the fitted curve at half-maximal effect.

COC(=O)C1=C(C(=O)OC)[C@@H]2N(Cc3ccccc3)c3ccccc3[C@@]23C[C@@H](C(=O)OC)N(C(=O)NCCBr)C3=N1
inactive: all assays above

CCCCc1nc2c(c3c1C[C@H](C)OC3)CN(C(=O)C1CC1)CC2
inactive: all assays above

COC(=O)C1=C(C(=O)OC)[C@@H]2N(C)c3ccc(OC)cc3[C@@]23C[C@@H](C(=O)OC)N=C3N1
inactive: all assays above

COCCN1C(=O)N(C)[C@@H](c2ccccc2)C(C(C)=O)=C1C
inactive: all assays above

C=CCN1C=C2C(=O)C(C)(OC(=O)C3CCCC3)C(=O)C(c3ccccc3)=C2C=C1CCCC(=O)OC (stereo not given)
inactive: all assays above

Fc1ccccc1-c1nc(-c2ccccc2)oc1NC1CCCCC1
inactive: all assays above

CCOC(=O)CN1C(=O)N[C@@H](CCc2ccccc2)C(C(C)=O)=C1C
inactive: all assays above

COC(=O)C1=C(C(=O)OC)[C@@H]2Nc3ccccc3[C@@]23C[C@@H](C(=O)OC)N(S(=O)(=O)c2ccc(C)cc2)C3=N1
inactive: all assays above

COC(=O)CCCC1=CC2=C(c3ccccc3)C(=O)C(C)(OC(=O)C3CCCC3)C(=O)C2=CN1C(CO)CO (stereo not given)
inactive: all assays above

CCN1C(=O)N[C@@H](c2ccco2)C(C(=O)OC)=C1C
inactive: all assays above

CC1(OC(=O)CCc2ccccc2)C(=O)C=C2C=C(c3ccc(C#N)cc3)N(C3CC3)C=C2C1=O (stereo not given)
inactive: all assays above

COC/C=C/C1=CC2=CC(=O)C(C)(OC(=O)c3cnc4ccccc4n3)C(=O)C2=CN1CC(C)C (stereo not given)
inactive: all assays above

CC#CCN1c2ccccc2[C@]23C[C@@H](C(=O)OC)N(S(=O)(=O)c4cccs4)C2=NC(C(=O)OC)=C(C(=O)OC)[C@H]13
inactive: all assays above

COC/C=C/C1=CC2=CC(=O)C(C)(OC(=O)c3cnc4ccccc4n3)C(=O)C2=CN1CCN1CCOCC1 (stereo not given)
inactive: all assays above

COc1ccc(C2=CC3=C(Br)C(=O)C(C)(OC(=O)c4cnc5ccccc5n4)C(=O)C3=CO2)cc1 (stereo not given)
inactive: all assays above

CC1(C)O[C@@H](C(O)(c2cc(F)c(F)c(F)c2)c2cc(F)c(F)c(F)c2)[C@H](C(O)(c2cc(F)c(F)c(F)c2)c2cc(F)c(F)c(F)c2)O1
active: [1] 671 nM | [2] 953 nM | [3] 379 nM | [4] 536 nM | [5] 849 nM

COC(=O)CCC(=O)OC1(C)C(=O)C2=CN(CCN3CCOCC3)C(c3ccc(OC)cc3)=CC2=C(Br)C1=O (stereo not given)
inactive: all assays above

CCN1C(=O)N[C@@H](c2cccc(C(F)(F)F)c2)C(C(C)=O)=C1C
inactive: all assays above

COc1ccc(NC(=O)N2CCc3nc(COc4ccccc4)c4c(c3C2)CO[C@@H](C)C4)cc1
inactive: all assays above

COCCN1C(=O)N[C@@H](c2cccc(C(F)(F)F)c2)C(C(=O)OC)=C1C
inactive: all assays above

CCN1C(=O)N[C@@H](c2ccccc2)C(C(=O)OC)=C1C
inactive: all assays above

CCOC(=O)CN1C(=O)N[C@@H](c2cccs2)C(C(C)=O)=C1C
inactive: all assays above

COC(=O)CCC(=O)OC1(C)C(=O)C=C2C=C(C3CC3)N(Cc3ccccc3)C=C2C1=O (stereo not given)
inactive: all assays above

C=CCN1C=C2C(=O)C(C)(OC(=O)CCC(=O)OC)C(=O)C=C2C=C1C1CC1 (stereo not given)
inactive: all assays above
